About 340 (0.77%) of roughly 44,000 compounds were called active. Not shown: some 5% with an inconclusive outcome. The entries come from a sample that favours actives as a whole. Values without a mark were called inactive. The call rests on the fitted dose curve; in most records, active means well fitted inhibition curve with a large enough effect; inconclusive means small, poorly fitted or top-dose-only effect; inactive means flat fitted curve, though single readings scatter.
Assay: Acumen qHTS Assay for Inhibitors of the mTORC1 Signaling Pathway in MEF (Tsc2-/-, p53-/-) Cells: Sytravon; further: nearly all actives have a fitted effect of over 50% in size;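 on activity change, negative = inhibition: plate controls were DMSO for no effect and rapamycin for full effect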
Conditions: phospho-rpS6 immunofluorescence/PI, 24 h; series mostly up to 38.3 µM; activity change, negative = inhibition: at the top concentration
Text: NIH Molecular Libraries Probe Production Centers Network [MLPCN] NIH Chemical Genomics Center [NCGC] MLPCN Grant: NS059428-01 Assay Submitter (PI): Blenis, John; Hoffman, Greg; Harvard University NCGC Assay Overview: The mammalian target of rapamycin (mTOR) is an intracellular serine/threonine kinase Aberrant regulation of mTOR signaling plays a causative role in a number of human diseases, including cancer, benign tumors such as lymphangioleiomyomatosis (LAM) and Tuberous Sclerosis Complex (TSC), and metabolic diseases such as diabetes and obesity. This project aims to identify inhibitors of ribosomal protein S6 (rpS6) phosphorylation. The phosphorylation of rpS6 is a key event downstream of mTOR activation. The assay uses a phospho-specific antibody of phospho-rpS6 to detect inhibitors of mTOR activation. Mutations in the Tsc1 and Tsc2 genes are the underlying genetic lesions responsible for TSC, causing constitutive activation of the mTORC1 pathway and leading to profound effects on cell metabolism. Aberrant metabolism in cancer has recently received significant attention as a target to develop therapeutic agents in the treatment of cancer.1 As Tsc2-/- cells have lost the ability to respond to energy and growth factor deprivation, these cells are unable to properly down regulate cellular biosynthetic processes in response to metabolic stress, and are thus extremely sensitive to glucose deprivation-induced death.2 A central goal of this project is to explore the unique cell survival and metabolic properties of cells with Tsc1 or Tsc2 by screening for compounds that selectively target the Tsc2-/- MEFs by screening both Tsc2-/- and WT MEF cell lines. We hope to better understand these aspects of TSC physiology in order to exploit them for therapeutic benefit.
NCGC Acumen Assay Protocol Summary: For quantitative high throughput analysis of mTORC1 signaling, we developed a cell-based assay for immuno-fluorescence based detection of rpS6 phosphorylation on the Acumen Explorer that will be used a platform for the primary small molecule screen. Mouse embryonic fibroblasts (MEFs) are cultured in 1536-well plates using DMEM + 10% FBS. Twenty-four hrs after plating, test compounds (solubilized in DMSO) are delivered and incubated with the cells for 24 hrs at 37 degree Celsius. Following the incubation, media with compound is aspirated and the cells are fixed in 4% paraformaldehyde (PFA) containing PBS + 0.2% TX-100. Next, PFA is aspirated, cells are washed two times with PBS plus 0.2% TX-100 and the cells are blocked for 1 hr at room temperature (blocking buffer: LiCOR Blocking Buffer plus 0.2% TX-100). […] Cells are washed two times with PBS plus 0.2% TX-100, and stained with 10 uM propidium iodide (PI) for 20-25 minutes for cell number measurement (1:500 dilution of Hoescht staining is also added for IN Cell imaging). The plates are scanned on the Acumen Explorer laser scanning instrument (TTP Labtech) using the 488nm laser for simultaneous excitation of the Alexa-488 and PI. […] The normalized phospho-S6 staining is calculated as the ratio of the integrated Alexa 488 intensity divided by the integrated PI intensity for the single concentration rapamycin control (7.5 nM) and DMSO columns. […] Inhibition of the pathway is defined based on the normalized phospho-S6 intensity in rapamycin treated cells. Active cells are defined as those with a normalized phospho-S6 staining above this threshold, and each treatment is reported as the % positive cells in the well, where thresholds are defined by selecting wells with the highest and lowest signal and differentiating between the % non-active and % active populations. In addition to the pathway specific phospho-S6 endpoint, the number of PI stained cells from the Acumen is recorded as a measure of cell viability. The primary screen was performed with a MEF cell line in a defined genetic background, Tsc2-/-, p53-/- cell line stably transfected with an empty vector control (Tsc2-/- MEF).
Potency means the concentration at half of the fitted maximal effect.

SMILES | activity change, negative = inhibition | Potency
CN(C)CCN(Cc1ccccc1)S(=O)(=O)c1csc(C(N)=O)c1 | 3.82% | –
CCn1cc(C(=O)NCc2ccccc2)c(=O)c2cc(S(=O)(=O)N3CCCCC3)ccc21 | -7.26% | –
O=C(CCS(=O)(=O)c1ccccc1)N(Cc1cccnc1)c1nc2c(F)cccc2s1 | – | 3.69 µM (active)
CN(C)S(=O)(=O)c1ccc(C(=O)N(Cc2cccnc2)c2nc3c(F)cc(F)cc3s2)cc1 | -8.48% | –
O=C(Nc1ccccc1Cl)N1CCC(CN2CCCCC2)CC1 | -6.23% | –
CCOc1ccc(NC(=O)CN(Cc2ccccc2)S(=O)(=O)c2ccc(Cl)cc2)cc1 | 3.52% | –
COc1ccc(OCCn2cc(C(=O)C3CCCCC3)c3ccccc32)cc1 | 0.18% | –
COc1ccc(N2CCN(c3cc(C)nc4nncn34)CC2)cc1 | -1.3% | –
Cc1ccc(-c2nc(SCc3ccc(Br)cc3)n3[nH]c(=O)cc3n2)cc1 | -2.33% | –
O=C(CCOc1ccccc1)N(Cc1cccnc1)c1nc2ccc(Cl)cc2s1 | -0.351% | –
Cc1cc(NC(=O)CC(C)C)cc(-c2nc3ncccc3o2)c1O | 1.54% | –
Oc1c(C(c2ccc(F)cc2)N2CCN(Cc3ccccc3)CC2)sc2nc(-c3ccco3)nn12 (stereo not drawn) | 0.278% | –
COc1ccc(C(=O)Nc2nonc2-c2ccc(OC)c(OC)c2)cc1Cl | -29.4% | –
Cc1ccc(NC(=O)c2nc(S(=O)(=O)Cc3cccc(C)c3)ncc2Cl)cc1 | – | 5.85 µM (active)
Cc1nn2c(=O)cc(COC(=O)c3cccc(NC(=O)COc4ccccc4Cl)c3)nc2s1 | 0% | –
CC(C)S(=O)(=O)c1oc(-c2ccc(F)cc2)nc1S(=O)(=O)c1ccc(F)cc1 | – | 0.521 µM (active)
Cc1nn2c(=O)cc(COC(=O)CNC(=O)c3ccc(F)cc3)nc2s1 | -6.97% | –
CCOc1ccc(N2CC(C)Cn3c2nc2c3c(=O)n(Cc3c(F)cccc3Cl)c(=O)n2C)cc1 (stereo not drawn) | -8.65% | –
COc1ccc(-c2nc(S(=O)(=O)c3ccccc3)c(N3CCCCC3)o2)cc1 | -13.1% | –
CCOc1cccc(CC(=O)N2CCc3c([nH]c4ccccc34)C2c2ccc(OC)cc2)c1OCC (stereo not drawn) | 9.34% | –
CCSc1ncc(Cl)c(C(=O)Nc2cc(C)ccc2C)n1 | 5.83% | –
COc1ccccc1-c1noc(CSc2nnc(-c3ccccc3)n2-c2ccc(C)c(C)c2)n1 | -10.2% | –
COC(=O)c1cnn(-c2ccc(C(=O)Nc3ccc(OC(F)(F)F)cc3)cc2)c1N | -1.33% | –
COc1ccc(NC(=O)c2ccc3nc(C(C)C)oc3c2)cc1OC | -14.4% | –

SMILES | activity change, negative = inhibition | Potency
CC(C)(C)c1ccc(OCC(=O)N2CCC(c3nc4ccccc4s3)CC2)cc1 | -9.26% | –
CCCCC(CC)CNC(=O)C1CCN(S(=O)(=O)c2cccc3nsnc23)CC1 (stereo not drawn) | 2.77% | –
CCCCOC(=O)CSc1ncnc2sc3c(c12)CCC(C)C3 (stereo not drawn) | -0.119% | –
CCCCSc1ncnc2c1sc1nc(N3CCOCC3)c3c(c12)CCCC3 | 6.37% | –
CCOc1ccc(CNC(=O)c2ccc(CS(=O)c3ccccc3)o2)cc1 (stereo not drawn) | 3.66% | –
COc1cc(OC)cc(-c2nc3nc(C)c(CCC(=O)Nc4ccccc4)c(C)n3n2)c1 | 2.09% | –
COC(=O)c1cc(NC(=O)c2cnc(SC)nc2-c2ccccc2)cc(C(=O)OC)c1 | -1.13% | –
O=C(CC(NCc1cccnc1)C(=O)O)Nc1ccc(O)cc1 (stereo not drawn) | – | 14.7 µM (active)
CCc1ccc(CNC(=O)c2cc3c(=O)n(CC)c4ccccc4c3s2)cc1 | -7.38% | –
CCOc1ccc(NC(=O)c2ncoc2-c2ccco2)cc1 | 0% | –
CCOC(=O)C1CCN(C(=O)CSc2c3c(nc4ccc(Cl)cc24)CCCC3)CC1 | – | 18.5 µM (active)
CCOC(=O)c1ccc(NC(=O)c2nc(SCc3ccc(F)cc3)ncc2Cl)cc1 | -6.5% | –
COc1ccccc1NC(=O)CCC(=O)N1CC(C)Oc2ccc(C)cc21 (stereo not drawn) | -7.46% | –
Cc1ccc(S(=O)(=O)c2nc(-c3ccco3)oc2SCC(=O)Nc2ccc(F)cc2)cc1 | -0.694% | –
CCOCCCNC(=O)c1cn(CC)c2ccc(S(=O)(=O)N3CCc4ccccc4C3)cc2c1=O | 0.725% | –
Cc1ccc(CSc2oc(-c3cccs3)nc2S(=O)(=O)c2ccc(C)cc2)cc1 | 0% | –
Clc1ccc(CSc2nncn3c2cc2occc23)cc1 | 0.254% | –
Cc1ccc(-c2nnc(Nc3cccc(Br)c3)c3ccccc23)cc1S(=O)(=O)NCC1CCCO1 (stereo not drawn) | -0.426% | –
COc1ccc(C(F)(F)F)cc1NC(=O)c1sc2nc(-c3cccs3)ccc2c1N | – | 18.5 µM (active)
Cc1cccc(CNC(=O)c2cnc3sc(N4CCCCC4)nn3c2=O)c1 | 8.89% | –
CCCCOc1ccc(CN2C(=O)C(=O)c3cc(Br)cc(C)c32)cc1OC | – | 9.27 µM (active)
O=C(CSc1oc(-c2ccc(F)cc2)nc1S(=O)(=O)c1ccc(Br)cc1)NC1CCCCC1 | 4.26% | –
CC(=O)c1cccc(NC(=O)CSc2nc3c(c(=O)[nH]2)CCC3)c1 | 2.41% | –
Cn1nnnc1SCCNCc1ccc(Cl)c(Cl)c1 | -5.71% | –
